# Laboratory results: PubChem BioAssay AID602474 (National Center for Advancing Translational Sciences (NCATS), 2012)
# Inconclusive results are not listed. Calls of active or inactive are those of the source. Calls follow the shape of the dose curve; as a rule, active = well fitted inhibition curve with a large enough effect; inconclusive = small, poorly fitted or top-dose-only effect; inactive = no such curve, though single readings can be large or run the other way.
# Target: Luciferin 4-monooxygenase (Photinus pyralis) (UniProt P08659)
# Assay: FLuc inhibitory activity for the follow-up compounds in a biochemical assay with a commercial detection reagent - BriteliteTM Plus (PerkinElmer)
# Conditions: purified FLuc, Britelite Plus luminescence; series mostly up to 38.3 µM
# Excerpt: NCGC Assay Overview: Firefly (Photinus pyralis) luciferase is one of the most commonly used transcriptional reporters. It is considered one of the more dynamically responsive reporters - that is, responsive to changes in reporter transcription - as it requires no post-translational modifications and is enzymatically active directly after protein synthesis (Wood, 1998). With no endogenous expression in mammalian cells and without the requirement of external excitation, it offers very little background signal, thus generally providing excellent signal to background for most assays. Previous profiling work to determine the prevalence of compounds that affect FLuc enzymatic activity (PubChem AID 411) identified that ~3% of the MLSMR library (then at ~72K) inhibited FLuc (Auld et al., 2008). […] Of the compounds identified in this profile that inhibited FLuc, 151 compounds were selected for further analysis, in an effort to better understand their mode of inhibiting FLuc. The assay described here was to determine the activity of the compounds in a FLuc assay that used a commercial formulation of detection reagent (BriteliteTM Plus; PerkinElmer).
# NCGC Assay Protocol Summary: Reagents: Britelite Plus detection reagent; 50mM Tris acetate, pH 7.5; 10nM P. pyralis luciferase (Sigma #L9506) Control compounds used were two known firefly luciferase inhibitors (3-(5-(3-chlorophenyl)-1,2,4-oxadiazol-3-yl)benzoic acid and 5-(2-fluorophenyl)-3-phenyl-1,2,4-oxadiazole), and DMSO. Assay Summary: Three microliters of buffer containing firefly luciferase (final concentrations: 50mM Tris acetate, 10nM P. pyralis luciferase) are dispensed into each well of a Greiner white, solid-bottom 1536-well format plate using a flying reagent dispenser (FRD). These assay plates were then treated with 23nL of compound or DMSO using a Kalypsys pin tool, which allows for delivery of a 12-point intraplate titration of each compound to the assay plate (quantitative HTS), with final compound concentrations ranging from approximately ~38uM to 0.2nM. Three microliters of 2X Britelite Plus detection reagent was then delivered by FRD to each well. Luciferase activity was then measured using a ViewLux CCD imager (PerkinElmer), with an average exposure time of 2-30 seconds (2X binning, medium/high gain).
# Sequence of Luciferin 4-monooxygenase (Photinus pyralis) (P08659 whole entry, looked up): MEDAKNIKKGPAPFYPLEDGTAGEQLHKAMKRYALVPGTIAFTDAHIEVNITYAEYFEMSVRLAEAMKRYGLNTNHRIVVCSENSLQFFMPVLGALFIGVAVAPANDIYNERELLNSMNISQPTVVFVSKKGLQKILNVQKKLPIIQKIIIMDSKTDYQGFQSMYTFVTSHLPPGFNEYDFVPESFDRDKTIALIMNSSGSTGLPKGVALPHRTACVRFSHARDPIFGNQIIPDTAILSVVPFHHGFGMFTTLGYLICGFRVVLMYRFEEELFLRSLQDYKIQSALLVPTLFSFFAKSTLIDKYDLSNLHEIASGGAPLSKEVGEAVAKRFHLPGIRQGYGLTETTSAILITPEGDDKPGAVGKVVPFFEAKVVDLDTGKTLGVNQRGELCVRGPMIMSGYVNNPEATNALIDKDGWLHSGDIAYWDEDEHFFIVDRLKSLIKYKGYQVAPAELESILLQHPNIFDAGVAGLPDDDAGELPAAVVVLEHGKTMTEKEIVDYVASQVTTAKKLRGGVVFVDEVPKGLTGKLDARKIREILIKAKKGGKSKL
row,SMILES,Potency
1,O=C(O)c1cccc(NC(=O)c2ccc(COc3ccc(Cl)cc3)cc2)c1,inactive
2,Cc1cccc(C(=O)Nc2ccc(-c3nc4ccccc4s3)cc2Cl)c1,inactive
3,COc1cc(OC)cc(C(=O)Nc2ccccc2-c2nc3ccccc3s2)c1,inactive
4,O=C(O)c1cccc(NC(=O)c2ccc(Cl)c(S(=O)(=O)N3CCCCCC3)c2)c1,3180 nM (active)
5,Cn1c(N/N=C/c2cc3ccccc3nc2Cl)nc2ccccc21,12600 nM (active)
6,COc1ccc2nc(NC(=O)c3cnccn3)sc2c1,2000 nM (active)
7,Cc1ccc(C(=O)Nc2cccc(C(=O)O)c2)cc1,2000 nM (active)
8,c1ccc2sc(-c3ccc4c(c3)OCO4)nc2c1,1790 nM (active)
9,COc1ccc(C(=O)Nc2ccccc2C(=O)Nc2ccc(C(=O)O)cc2)cc1,14200 nM (active)
10,Cc1c(NS(C)(=O)=O)cccc1-c1nc2ccccc2s1,inactive
11,O=C(Cc1ccccc1)Nc1ccccc1C(=O)Nc1ccc(C(=O)O)cc1,inactive
12,O=C(Nc1ccccc1-c1nc2ccccc2s1)c1ccc(Br)o1,inactive
13,CC(C)c1ccc(-c2nc3ccccc3s2)cc1,22.5 nM (active)
14,COc1ccc2nc(NC(=O)c3ccc4ncsc4c3)sc2c1,25200 nM (active)
15,O=C(Nc1ccccc1C(=O)O)c1cccc(NC(=O)c2ccc(Br)o2)c1,inactive
16,Nc1ccc2nc(-c3ccccc3)sc2c1,634 nM (active)
17,CCOc1ccc2nc(NC(=O)c3ccccn3)sc2c1,895 nM (active)
18,Cc1ccc(C(=O)Nc2cccc(C(=O)O)c2)cc1S(=O)(=O)N1CCCCC1,2830 nM (active)
19,Cc1ccc(C(=O)Nc2ccccc2C(=O)O)cc1S(=O)(=O)N1CCCCCC1,8950 nM (active)
20,O=C(O)c1ccc(NC(=O)c2cc(S(=O)(=O)N3CCCCC3)c(Cl)cc2Cl)cc1,inactive

row,SMILES,Potency
1,COc1ccc2nc(NC(=O)c3ccco3)sc2c1,1590 nM (active)
2,COc1cccc(-c2nc3ccccc3s2)c1,5650 nM (active)
3,Cc1ccc(C(=O)O/N=C(\N)c2ccccn2)c(Cl)c1,25.2 nM (active)
4,COc1ccc(CC(=O)Nc2cccc(C(=O)Nc3ccccc3C(=O)O)c2)cc1OC,inactive
5,O=C(COC(=O)c1ccccc1[N+](=O)[O-])c1ccc2c(c1)OCO2,17.9 nM (active)
6,COc1ccc2nc(NC(=O)c3ccc([N+](=O)[O-])o3)sc2c1,3560 nM (active)
7,O=C(O)c1cccc(NC(=O)c2cccc(S(=O)(=O)N3CCc4ccccc4C3)c2)c1,inactive
8,O=C(O)c1ccc(NC(=O)c2cccc(C(=O)Nc3ccc(C(=O)O)cc3)c2)cc1,inactive
9,COc1ccc(C(=O)Nc2ccccc2C(=O)N/N=C/c2ccc(O)c(OC)c2)cc1,2 nM (active)
10,O=C(Nc1ccccc1C(=O)Nc1ccccc1C(=O)O)c1ccccc1,inactive
11,CN(C)S(=O)(=O)c1ccc(C(=O)Nc2ccccc2C(=O)O)cc1,inactive
12,CCOc1ccc2nc(NC(=O)c3ccoc3C)sc2c1,2000 nM (active)
13,CC(=O)Nc1cccc(C(=O)Nc2ccccc2C(=O)O)c1,inactive
14,C/C(=N\NC(=O)c1ccccc1NC(=O)c1ccc(Cl)cc1)c1ccncc1,15.9 nM (active)
15,O=C(Nc1ccccc1C(=O)O)c1cc(S(=O)(=O)Nc2cccc(F)c2)ccc1Cl,inactive
16,O=C(O)c1cccc(NC(=O)c2ccccc2NC(=O)c2ccccc2F)c1,inactive
17,Cc1ccc2nc(-c3ccc(NC(=O)CN4CCN(C(=O)c5ccco5)CC4)cc3)sc2c1,798 nM (active)
18,COc1ccc(C(=O)Nc2cccc(C(=O)O)c2)cc1S(=O)(=O)N1CCCC1,inactive
19,COc1ccc2nc(NC(=O)c3ccc(S(=O)(=O)N4CCCC(C)C4)cc3)sc2c1 (stereo not given),inactive
20,O=C(Nc1ccccc1C(=O)O)c1cccc(NC(=O)c2ccccc2Cl)c1,inactive
